Laboratory results as given in PubChem BioAssay AID1159580 (chemical genetic matrix, 2015).
The campaign covered roughly 5,500 compounds. About 2,000 (36%) were called active. Another 18% or so got no clear call; they are omitted. No stated cut-off is given here; in the data, active means normalized growth mostly below about 0.91 (no sharp cut-off); inconclusive means no clear call, values can overlap the other calls; inactive means mostly above about 0.92. The list shows a part of the results.

Experiment: chemical genetic growth profiling, strain panel (AID 1159580);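 further: tested at 20 µM; growth read once vehicle control cultures reached saturation at 30 °C; 1 = growth at the plate median or of vehicle wells; lower values mean less growth of the strain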
Conditions: growth OD
[1] = S. cerevisiae deletion strains, locus YDL101C, strain DUN1, hits give low values
[2] = S. cerevisiae deletion strains, locus YHR030C, strain SLT2, hits give low values

Measured: normalized growth

O=C1c2ccccc2C(=O)N1CNc1cccc(Cl)c1
inactive: S. cerevisiae deletion strains, locus YAL013W, strain DEP1, hits give low values 0.983 | S. cerevisiae deletion strains, locus YBR229C, strain ROT2, hits give low values 1 | [1] 0.972 | S. cerevisiae deletion strains, locus YDR150W, strain NUM1, hits give low values 0.931 | S. cerevisiae deletion strains, locus YEL061C, strain CIN8, hits give low values 0.986 | S. cerevisiae deletion strains, locus YGR078C, strain PAC10, hits give low values 0.963 | [2] 0.959 | S. cerevisiae deletion strains, locus YHR087W, strain rtc3, hits give low values 1 | S. cerevisiae deletion strains, locus YJL187C, strain SWE1, hits give low values 1.01 | S. cerevisiae deletion strains, locus YJR043C, strain POL32, hits give low values 0.943 | S. cerevisiae deletion strains, locus YJR075W, strain HOC1, hits give low values 0.951 | S. cerevisiae deletion strains, locus YKL190W, strain CNB1, hits give low values 1.02 | S. cerevisiae deletion strains, locus YLR039C, strain RIC1, hits give low values 1.01 | S. cerevisiae deletion strains, locus YLR058C, strain SHM2 (second series), hits give low values 1 | S. cerevisiae deletion strains, locus YLR085C, strain ARP6, hits give low values 0.96 | S. cerevisiae deletion strains, locus YLR262C, strain YPT6, hits give low values 0.98 | S. cerevisiae deletion strains, locus YML094W, strain GIM5, hits give low values 0.96 | S. cerevisiae deletion strains, locus YMR219W, strain ESC1, hits give low values 1 | S. cerevisiae deletion strains, locus YMR263W, strain SAP30, hits give low values 0.984 | S. cerevisiae deletion strains, locus YNL128W, strain TEP1, hits give low values 1 | S. cerevisiae deletion strains, locus YNL153C, strain GIM3, hits give low values 0.94 | S. cerevisiae deletion strains, locus YNL298W, strain CLA4 (second series), hits give low values 0.943 | S. cerevisiae deletion strains, locus YNL322C, strain KRE1, hits give low values 1.01 | S. cerevisiae deletion strains, locus YNR030W, strain Alg12, hits give low values 0.95 | S. cerevisiae deletion strains, locus YOL006C, strain TOP1, hits give low values 0.993 | S. cerevisiae deletion strains, locus YPL055C, strain LGE1, hits give low values 0.978 | S. cerevisiae deletion strains, locus YPL241C, strain CIN2, hits give low values 0.971 | S. cerevisiae deletion strains, locus YPR135W, strain CTF4, hits give low values 0.894 | S. cerevisiae strains, strain wild type, hits give low values 1.01

Cc1cc(C)c2cc(C(=O)NCCNc3ccc(C(F)(F)F)cn3)[nH]c2c1
inactive: S. cerevisiae deletion strains, locus YAR019C, strain CDC15, hits give low values 0.983 | S. cerevisiae deletion strains, locus YBL105C, strain PKC1, hits give low values 0.971 | S. cerevisiae deletion strains, locus YBR135W, strain CKS1, hits give low values 0.983 | S. cerevisiae deletion strains, locus YBR136W, strain MEC1, hits give low values 0.981 | S. cerevisiae deletion strains, locus YBR160W, strain CDC28, hits give low values 0.97 | S. cerevisiae deletion strains, locus YDL017W, strain CDC7, hits give low values 0.98 | S. cerevisiae deletion strains, locus YDL028C, strain MPS1, hits give low values 0.98 | [1] 0.936 | S. cerevisiae deletion strains, locus YDL108W, strain KIN28, hits give low values 0.972 | S. cerevisiae deletion strains, locus YDL132W, strain cdc53, hits give low values 0.992 | S. cerevisiae deletion strains, locus YDR052C, strain DBF4, hits give low values 0.983 | S. cerevisiae deletion strains, locus YDR054C, strain cdc34, hits give low values 0.968 | S. cerevisiae deletion strains, locus YDR226W, strain ADK1, hits give low values 0.983 | S. cerevisiae deletion strains, locus YFL009W, strain cdc4, hits give low values 0.991 | S. cerevisiae deletion strains, locus YFL029C, strain CAK1, hits give low values 0.985 | S. cerevisiae deletion strains, locus YFR003C, strain YPI1, hits give low values 0.976 | S. cerevisiae deletion strains, locus YFR028C, strain CDC14, hits give low values 0.976 | S. cerevisiae deletion strains, locus YIL147C, strain SLN1, hits give low values 0.984 | S. cerevisiae deletion strains, locus YJL128C, strain PBS2, hits give low values 0.961 | S. cerevisiae deletion strains, locus YJR016C, strain ILV3, hits give low values 0.985 | S. cerevisiae deletion strains, locus YKL193C, strain SDS22, hits give low values 0.989 | S. cerevisiae deletion strains, locus YMR001C, strain CDC5, hits give low values 0.986 | S. cerevisiae deletion strains, locus YMR277W, strain FCP1, hits give low values 0.992 | S. cerevisiae deletion strains, locus YNL006W, strain LST8, hits give low values 0.986 | S. cerevisiae deletion strains, locus YNL161W, strain CBK1, hits give low values 0.986 | S. cerevisiae deletion strains, locus YNL207W, strain RIO2, hits give low values 0.955 | S. cerevisiae deletion strains, locus YNL222W, strain SSU72, hits give low values 0.974 | S. cerevisiae deletion strains, locus YNL307C, strain MCK1 (second series), hits give low values 0.644 | S. cerevisiae deletion strains, locus YOL078W, strain AVO1, hits give low values 0.985 | S. cerevisiae deletion strains, locus YOR329C, strain SCD5, hits give low values 0.984 | S. cerevisiae deletion strains, locus YPL209C, strain IPL1, hits give low values 0.976 | S. cerevisiae deletion strains, locus YPR025C, strain CCL1, hits give low values 0.98 | S. cerevisiae deletion strains, locus YPR106W, strain ISR1, hits give low values 1 | S. cerevisiae deletion strains, locus YPR111W, strain DBF20, hits give low values 0.944 | S. cerevisiae deletion strains, strain NNK1, hits give low values 0.94 | S. cerevisiae deletion strains, strain TSCII, hits give low values 0.985
active: S. cerevisiae deletion strains, locus YDL214C, strain PRR2, hits give low values 0.468 | S. cerevisiae deletion strains, locus YDR477W, strain SNF1, hits give low values 0.457 | S. cerevisiae deletion strains, locus YER123W, strain YCK3, hits give low values 0.381 | S. cerevisiae deletion strains, locus YER133W, strain GLC7, hits give low values 0.487 | S. cerevisiae deletion strains, locus YFR019W, strain FAB1, hits give low values 0.322 | S. cerevisiae deletion strains, locus YGR040W, strain KSS1, hits give low values 0.501 | S. cerevisiae deletion strains, locus YGR052W, strain FMP48, hits give low values 0.249 | S. cerevisiae deletion strains, locus YGR092W, strain DBF2, hits give low values 0.225 | [2] 0.0941 | S. cerevisiae deletion strains, locus YHR079C, strain IRE1, hits give low values 0.11 | S. cerevisiae deletion strains, locus YHR082C, strain KSP1, hits give low values 0.125 | S. cerevisiae deletion strains, locus YHR205W, strain SCH9, hits give low values 0.457 | S. cerevisiae deletion strains, locus YJL095W, strain BCK1, hits give low values 0.102 | S. cerevisiae deletion strains, locus YJL157C, strain FAR1, hits give low values 0.501 | S. cerevisiae deletion strains, locus YJR066W, strain TOR1 (second series), hits give low values 0.212 | S. cerevisiae deletion strains, locus YJR066W, strain TOR1, hits give low values 0.121 | S. cerevisiae deletion strains, locus YKL048C, strain ELM1, hits give low values 0.511 | S. cerevisiae deletion strains, locus YKL067W, strain YNK1, hits give low values 0.567 | S. cerevisiae deletion strains, locus YKL203C, strain TOR2, hits give low values 0.233 | S. cerevisiae deletion strains, locus YLR113W, strain HOG1, hits give low values 0.137 | S. cerevisiae deletion strains, locus YLR133W, strain CKI1, hits give low values 0.446 | S. cerevisiae deletion strains, locus YLR403W, strain SFP1, hits give low values 0.557 | S. cerevisiae deletion strains, locus YML070W, strain DAK1, hits give low values 0.365 | S. cerevisiae deletion strains, locus YMR205C, strain PFK2 (second series), hits give low values 0.551 | S. cerevisiae deletion strains, locus YNL020C, strain ARK1, hits give low values 0.415 | S. cerevisiae deletion strains, locus YNL183C, strain NPR1, hits give low values 0.169 | S. cerevisiae deletion strains, locus YOL136C, strain PFK27, hits give low values 0.398 | S. cerevisiae deletion strains, locus YOR061W, strain CKA2, hits give low values 0.59 | S. cerevisiae deletion strains, locus YOR119C, strain RIO1, hits give low values 0.341 | S. cerevisiae deletion strains, locus YOR231W, strain MKK1, hits give low values 0.129 | S. cerevisiae deletion strains, locus YPL031C, strain PHO85, hits give low values 0.276 | S. cerevisiae deletion strains, locus YPL153C, strain RAD53, hits give low values 0.184 | S. cerevisiae deletion strains, locus YPL204W, strain HRR25, hits give low values 0.268 | S. cerevisiae deletion strains, locus YPL256C, strain CLN2, hits give low values 0.137
